Data published in PubChem BioAssay (NCATS).
Records with an inconclusive call do not appear. Activity calls are given as the source filed them. Unless noted, the call rests on the fitted dose curve; in most records, active means well fitted curve in the direction sought with a large enough effect; inconclusive means small, poorly fitted or top-dose-only effect, or another doubt; inactive means no such curve, though single readings can be large; an effect the other way counts as inactive or inconclusive.

Tests used:
[1] = qHTS assay for small molecule antagonists of peroxisome proliferator-activated receptor delta signaling (AID 588535; active means well fitted inhibition curve with a large enough effect in the signal ratio, with a control signal flat, not every such curve was filed as active; the % refers to the signal ratio;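 on max response: cells co-treated with a PPAR-delta agonist as stimulator during compound exposure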); conditions: HEK293T PPARd-UAS-bla, beta-lactamase FRET ratio, 18 h; 460 nm channel
Method in brief: (§1)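 Reporter: UAS-bla under PPAR-delta response element, HEK293T host. Medium: 2% charcoal/dextran FBS. Dosing: titration, 18 hrs, 37 C. Detection: CCF4, 2 hrs RT, 405 ex/460 and 530 em.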

[2] = biological target: Peroxisome proliferator-activated receptor delta (Homo sapiens) (UniProt Q03181); assay: as above; conditions: HEK293T PPARd-UAS-bla, beta-lactamase FRET ratio, 18 h; series mostly up to 76.7 µM
Method in brief: as §1

[3] = biological target: Vitamin D3 receptor (Homo sapiens) (UniProt P11473); assay: qHTS assay for small molecule agonists of vitamin D receptor signaling (AID 588543; calls by dose curve;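 further: 0% = DMSO basal and 100% = reference agonist control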); conditions: HEK293T VDR-UAS-bla, beta-lactamase ratio, 16 h; series mostly up to 76.8 µM
Method in brief: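 GeneBLAzer VDR-UAS-bla HEK293T cells in 2% charcoal-stripped FBS medium were dosed with compound titrations for 16 h at 37 °C; CCF4 β-lactamase readout (405 nm ex, 460/530 nm em). EC50 and efficacy from Hill fits, normalized to 50 nM calcitriol (100%) and DMSO (0%).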

[4] = qHTS assay for small molecule agonists of retinoid X receptor alpha signaling (AID 588544; calls by dose curve; further: potency means the concentration at half of the fitted maximal effect;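 on activation: 0% = DMSO basal wells and 100% = reference agonist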); conditions: HEK293T RXRa-UAS-bla, beta-lactamase reporter, 18 h; 530 nm emission
[5] = biological target: Retinoic acid receptor RXR-alpha (Homo sapiens) (UniProt P19793); assay: as above; conditions: HEK293T RXRa-UAS-bla, beta-lactamase reporter, 18 h; series mostly up to 76.7 µM
[6] = biological target: Thyroid hormone receptor beta (Homo sapiens) (UniProt P10828); assay: qHTS assay for small molecule agonists of thyroid hormone receptor beta signaling (AID 588545; calls by dose curve;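 further: 0% = DMSO only and 100% = 10 nM T3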); conditions: TR-UAS-bla GripTite HEK 293, beta-lactamase ratio, agonist mode, 18 h; series mostly up to 76.7 µM
Method in brief: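 Efficacy and EC50 values derive from Hill fits of qHTS titration data, normalized to 10 nM T3 and DMSO-only wells. HEK 293 reporter cells were stimulated for 18 hrs at 37 C, with beta-lactamase activity measured by CCF4 fluorescence.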

[7] = qHTS assay for small molecule antagonists of retinoid X receptor alpha signaling (AID 588546; active means well fitted inhibition curve with a large enough effect in the signal ratio, with a control signal flat, not every such curve was filed as active; the % refers to the signal ratio;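 further: cells stimulated with 9-cis-retinoic acid as agonist; on the % scale 0 is the no-effect control and ±100 the full control effect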); conditions: HEK293T RXRa-UAS-bla, beta-lactamase ratio, antagonist mode; measured here: W530 green channel, cytotoxicity proxy
Method in brief: (§2)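 Beta-lactamase reporter inhibition, read as CCF4 fluorescence ratio (ex 405, em 460/530 nm) after 2 h at RT. HEK293T UAS-bla cells, 2500/well, were stimulated with 9-cis-RA at 500 or 100 nM final alongside test compound for 18 h at 37 C.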

[8] = biological target: Retinoic acid receptor RXR-alpha (Homo sapiens) (UniProt P19793); assay: as above; conditions: HEK293T RXRa-UAS-bla, beta-lactamase ratio, antagonist mode
Method in brief: as §2

[9] = biological target: Thyroid hormone receptor beta (Homo sapiens) (UniProt P10828); assay: qHTS assay for small molecule antagonists of thyroid hormone receptor beta signaling (AID 588547; active means well fitted inhibition curve with a large enough effect in the signal ratio, with a control signal flat, not every such curve was filed as active; the % refers to the signal ratio;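 further: cells stimulated with 0.4 nM T3 agonist during compound exposure; on the % scale 0 is the no-effect control and ±100 the full control effect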); conditions: TR-UAS-bla HEK293, beta-lactamase ratio, antagonist mode, 18 h
Method in brief: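 TR-UAS-bla GripTite HEK293 cells in 2% charcoal/dextran FBS medium were preincubated 4 h at 37 C, given compound (0.59 nM to 92 uM) plus 0.4 nM T3 (final) for 18 h, then CCF4 for 2 h at RT; Hill fit gave IC50.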

[10] = qHTS assay for small molecule activators of the nuclear factor-kappa B (NF-kB) signaling pathway (AID 651749; active means well fitted activation curve with a large enough effect in the signal ratio; the % refers to the signal ratio; further: % of control where 0% means no effect); conditions: NF-kB-bla ME-180 cells, beta-lactamase FRET ratio, 16 h; activation: stronger effect = higher value
Method in brief: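 Screening used 2,000 ME-180 reporter cells per well exposed to pinned compound (23 nL) or DMSO; after 16 hr at 37C, beta-lactamase expression under NF-kB control was assessed through FRET.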

[11] = qHTS assay for environmental chemicals that activate the Aryl hydrocarbon Receptor (AhR) signaling pathway (AID 651777); conditions: 1A2-DRE human hepatoma cells, luciferase, 24 h; activation: stronger effect = higher value; further: nearly all actives have a fitted effect of over 15% in size; further: potency means the concentration at half of the fitted maximal effect; on activation: % of control where 0% means no effect
Method in brief: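 Luminescence (One-Glo, 30 min, room temperature) reports AhR-driven luciferase in stably transfected human hepatoma cells bearing DRE and CYP1A2 promoter. Cells (1,200/well) were treated with compound for 24 hr at 37 C in qHTS format.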

[12] = qHTS assay for small molecule agonists of the antioxidant response element (ARE) signaling pathway measured by Nrf2-dependant transcriptional activity - cell viability counter screen (AID 720653; active means well fitted curve in the direction sought with a large enough effect in the repeat runs; an effect the other way counts as inactive or inconclusive; further: potency means the concentration at half of the fitted maximal effect; on max response: on the % scale 0 is the no-effect control and ±100 the full control effect); conditions: ARE-bla HepG2 viability, CellTiter-Glo ATP luminescence, 16 h; max response: stronger effect = lower value
Method in brief: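 ARE-bla HepG2 cells (2,000/well) rested 5 hrs at 37C/5% CO2, then exposed to compounds in DMSO for 16 hrs. Viability was read in the same wells as intracellular ATP by luminescence, 30 min at room temperature after reagent addition.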

[13] = qHTS assay for cell viability of HEK293 cells (AID 743288); conditions: ATP luminescence (CellTiter-Glo), 18 h; max response: stronger effect = lower value; further: on the % scale 0 is the no-effect control and ±100 the full control effect; nearly all actives have a fitted effect of over 50% in size
Method in brief: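 Parental HEK293 cells were seeded at 2,000 cells/well, rested at least 5 h at 37 C, then exposed to compounds in DMSO for 18 h at 37 C. Viability was read as ATP-dependent luciferase luminescence after 30 min at room temperature.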

[14] = biological target: Nuclear receptor subfamily 1 group I member 2 (Rattus norvegicus) (UniProt Q9R1A7); assay: qHTS assay for small molecule activators of the rat pregnane X receptor (rPXR) signaling pathway (AID 651751; call rule not given here; further: 0% is about no effect); conditions: rPXR reporter cells, luciferase (One-Glo), 24 h
[15] = qHTS assay for small molecule activators of the p53 signaling pathway (AID 651743; active means well fitted activation curve with a large enough effect in the signal ratio, not every such curve was filed as active; the % refers to the signal ratio; further: % of control where 0% means no effect); conditions: HCT-116 p53RE-bla, beta-lactamase FRET ratio, 16 h; activation: stronger effect = higher value
Method in brief: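 Cell-based beta-lactamase reporter (p53 response elements, HCT-116 background). After a 5-hour preincubation, cells received compound for 16 hours at 37 C; substrate development ran 2 hours at room temperature.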

[16] = biological target: Peroxisome proliferator-activated receptor alpha (Homo sapiens) (UniProt Q07869); assay: qHTS assay for small molecule agonists of the peroxisome proliferator-activated receptor alpha (PPARalpha) signaling pathway (AID 651778); conditions: PathHunter PPARalpha complementation, chemiluminescence, 6 h; max response: stronger effect = higher value; further: % of control where 0% means no effect
Method in brief: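 Cells plated at 2,000/well and held overnight at 37 C, 5% CO2, then compound added by pin tool for 6 hr; after PathHunter detection reagent and 60 min at room temperature, chemiluminescence from enzyme complementation was read.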

[17] = qHTS assay for small molecule agonists of the antioxidant response element (ARE) signaling pathway measured by Nrf2-dependant transcriptional activity (AID 720636; active means well fitted curve in the direction sought with a large enough effect in the repeat runs; an effect the other way counts as inactive or inconclusive; further: % of control where 0% means no effect); conditions: ARE-luc HepG2, Nrf2 luciferase reporter, 16 h; series mostly up to 92.4 µM
Method in brief: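 Nrf2-dependent transcription read as ONE-Glo luciferase signal from ARE-luc HepG2 reporter cells after 16 hr compound treatment at 37 C, 5% CO2, in assay medium with 1% dialyzed FBS.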

[18] = qHTS assay for cell viability of the p53RE-bla HCT-116 cell line (AID 743292); conditions: p53RE-bla HCT-116 viability, ATP luminescence, 16 h; series mostly up to 95 µM; further: nearly all actives have a fitted effect of over 55% in size; further: potency means the concentration at half of the fitted maximal effect
Method in brief: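 ATP-based luminescent viability (CellTiter-Glo, 30 min RT) after 16 h compound treatment at 37 C of p53RE-bla HCT-116 cells, seeded at 4,000 cells/well and rested 5 h before dosing.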

[19] = qHTS assay for small molecule activators of the human pregnane X receptor (PXR) signaling pathway (AID 720659; call rule not given here; further: 0% is about no effect); conditions: DPX-2 HepG2 CYP3A4-luciferase, 24 h; series mostly up to 92.3 µM
[20] = biological target: Vitamin D3 receptor (Homo sapiens) (UniProt P11473); assay: qHTS assay for small molecule antagonists of vitamin D receptor signaling (AID 588541; calls by dose curve; further: potency means the concentration at half of the fitted maximal effect); conditions: HEK293T VDR-UAS-bla, beta-lactamase ratio, antagonist mode; series mostly up to 76.7 µM
Method in brief: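 VDR-UAS-bla HEK293T cells (2000/well, 2% charcoal-stripped FBS) were treated with titrated compounds plus 1-alpha,25-dihydroxyvitamin D3 (50 nM or 3 nM final) for 16 h at 37 C. CCF4 beta-lactamase fluorescence was read; Hill fits gave IC50.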

Peroxisome proliferator-activated receptor alpha (Homo sapiens), sequence (Q07869 whole entry, looked up): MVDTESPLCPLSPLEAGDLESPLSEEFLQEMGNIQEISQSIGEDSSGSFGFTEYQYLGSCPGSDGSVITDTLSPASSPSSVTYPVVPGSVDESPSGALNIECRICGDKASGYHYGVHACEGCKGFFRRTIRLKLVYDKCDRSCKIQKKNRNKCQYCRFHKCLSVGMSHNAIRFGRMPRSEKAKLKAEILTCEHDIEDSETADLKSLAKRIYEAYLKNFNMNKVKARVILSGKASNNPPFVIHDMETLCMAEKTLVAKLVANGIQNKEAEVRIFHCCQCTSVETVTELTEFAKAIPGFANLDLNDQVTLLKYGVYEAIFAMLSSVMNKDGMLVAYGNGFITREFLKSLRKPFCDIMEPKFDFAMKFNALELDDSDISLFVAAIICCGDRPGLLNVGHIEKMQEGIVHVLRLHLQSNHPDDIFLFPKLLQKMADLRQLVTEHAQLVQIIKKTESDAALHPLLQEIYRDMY
Peroxisome proliferator-activated receptor delta (Homo sapiens), sequence (Q03181 whole entry, looked up): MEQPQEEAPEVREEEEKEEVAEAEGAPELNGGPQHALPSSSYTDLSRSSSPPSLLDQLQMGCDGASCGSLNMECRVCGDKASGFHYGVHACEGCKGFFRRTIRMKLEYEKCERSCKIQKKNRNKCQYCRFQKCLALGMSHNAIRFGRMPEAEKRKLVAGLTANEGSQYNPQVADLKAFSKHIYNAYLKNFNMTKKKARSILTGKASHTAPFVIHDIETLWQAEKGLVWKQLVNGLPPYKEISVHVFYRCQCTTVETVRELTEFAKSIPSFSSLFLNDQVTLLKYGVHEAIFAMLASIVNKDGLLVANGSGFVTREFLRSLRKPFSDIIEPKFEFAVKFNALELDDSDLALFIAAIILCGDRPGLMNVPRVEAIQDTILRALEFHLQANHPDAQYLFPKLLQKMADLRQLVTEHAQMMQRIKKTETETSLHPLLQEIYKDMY
Nuclear receptor subfamily 1 group I member 2 (Rattus norvegicus), sequence (Q9R1A7 whole entry, looked up): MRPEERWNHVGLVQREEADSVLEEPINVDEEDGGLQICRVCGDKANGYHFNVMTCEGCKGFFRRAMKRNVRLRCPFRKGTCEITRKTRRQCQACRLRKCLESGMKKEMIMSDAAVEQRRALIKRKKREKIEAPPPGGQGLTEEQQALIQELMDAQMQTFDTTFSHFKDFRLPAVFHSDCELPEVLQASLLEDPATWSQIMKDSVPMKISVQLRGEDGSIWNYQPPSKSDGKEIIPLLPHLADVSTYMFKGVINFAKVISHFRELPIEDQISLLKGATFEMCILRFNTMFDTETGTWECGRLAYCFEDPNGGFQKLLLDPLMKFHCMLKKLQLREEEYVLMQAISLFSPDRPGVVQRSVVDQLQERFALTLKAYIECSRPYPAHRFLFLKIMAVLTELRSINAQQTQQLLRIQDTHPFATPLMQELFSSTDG
Retinoic acid receptor RXR-alpha (Homo sapiens), sequence (P19793 whole entry, looked up): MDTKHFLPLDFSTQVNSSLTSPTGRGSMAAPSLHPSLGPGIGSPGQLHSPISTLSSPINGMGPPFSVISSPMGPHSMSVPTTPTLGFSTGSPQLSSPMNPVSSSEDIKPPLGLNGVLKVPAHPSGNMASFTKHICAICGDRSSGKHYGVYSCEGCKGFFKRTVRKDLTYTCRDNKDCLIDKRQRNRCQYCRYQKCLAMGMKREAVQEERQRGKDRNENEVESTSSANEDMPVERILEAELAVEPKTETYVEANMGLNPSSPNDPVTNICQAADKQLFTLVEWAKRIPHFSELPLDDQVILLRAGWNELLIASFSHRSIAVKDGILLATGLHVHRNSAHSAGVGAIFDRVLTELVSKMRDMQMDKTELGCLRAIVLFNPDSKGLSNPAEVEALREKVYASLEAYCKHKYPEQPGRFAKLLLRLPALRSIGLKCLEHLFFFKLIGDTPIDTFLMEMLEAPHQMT
Thyroid hormone receptor beta (Homo sapiens), sequence (P10828 whole entry, looked up): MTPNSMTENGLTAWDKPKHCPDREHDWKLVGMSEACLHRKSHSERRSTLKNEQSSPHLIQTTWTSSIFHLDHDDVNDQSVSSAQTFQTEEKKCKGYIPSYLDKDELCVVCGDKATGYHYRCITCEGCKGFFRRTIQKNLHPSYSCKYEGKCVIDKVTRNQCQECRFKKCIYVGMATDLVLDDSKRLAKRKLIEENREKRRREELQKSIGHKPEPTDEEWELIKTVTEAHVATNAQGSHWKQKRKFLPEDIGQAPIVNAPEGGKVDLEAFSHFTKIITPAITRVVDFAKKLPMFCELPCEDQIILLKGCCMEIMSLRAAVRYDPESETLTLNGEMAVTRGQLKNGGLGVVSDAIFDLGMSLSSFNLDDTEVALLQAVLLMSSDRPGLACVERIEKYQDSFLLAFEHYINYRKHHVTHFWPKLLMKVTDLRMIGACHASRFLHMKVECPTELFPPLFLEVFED
Vitamin D3 receptor (Homo sapiens), sequence (P11473 whole entry, looked up): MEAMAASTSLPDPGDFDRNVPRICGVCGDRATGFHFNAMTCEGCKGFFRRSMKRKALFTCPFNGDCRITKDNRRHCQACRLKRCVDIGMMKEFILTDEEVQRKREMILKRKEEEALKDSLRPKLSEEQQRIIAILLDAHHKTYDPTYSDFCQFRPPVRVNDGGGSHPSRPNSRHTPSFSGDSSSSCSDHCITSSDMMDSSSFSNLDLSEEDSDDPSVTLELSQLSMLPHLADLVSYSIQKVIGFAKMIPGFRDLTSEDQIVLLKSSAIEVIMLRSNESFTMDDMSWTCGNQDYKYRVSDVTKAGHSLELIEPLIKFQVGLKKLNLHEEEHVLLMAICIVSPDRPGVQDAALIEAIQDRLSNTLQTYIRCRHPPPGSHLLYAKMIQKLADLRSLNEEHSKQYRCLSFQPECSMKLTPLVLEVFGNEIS

Cc1ccc(N=Nc2c(O)ccc3ccccc23)c([N+](=O)[O-])c1
-14.3%: max response [4]
39.9%: max response [1]
active: Potency [11] 17.8 µM
inactive: Potency [2] | outcome [3] | Potency [5] | Potency [6] | max response [8] -0.783% | activity change % (negative = inhibition) [9] -2.29% | activation [10] -0.237% | max response [12] -11.8% | max response [13] -2.16% | max response [14] 5.08%
-4.75%: max response [7]

CCCCCCCCC(=O)O
-26.9%: max response [1]
inactive: Potency [2] | Potency [5] | max response [8] -41.9% | activity change % (negative = inhibition) [9] 3.07% | activation [15] 4.29% | activation [11] 2.74% | max response [16] 1.35% | Potency [17] | max response [12] -7.02% | max response [13] -14.6% | Potency [18] | max response [14] -1.4% | outcome [19]
-21.9%: max response [4]
-8.04%: max response [7]

CO/N=C1\C[C@]2(C[C@@H]3C[C@@H](C/C=C(\C)C[C@@H](C)/C=C/C=C4\CO[C@@H]5[C@H](O)C(C)=C[C@@H](C(=O)O3)[C@]45O)O2)O[C@H](/C(C)=C/C(C)C)[C@H]1C
active: Potency [20] 17.8 µM | Potency [12] 44.7 µM | Potency [18] 28.2 µM
inactive: activation [11] 0.384% | Potency [17]

CCCCCCCCCCCCO
-12.2%: max response [4]
3.59%: max response [1]
inactive: Potency [2] | Potency [20] | outcome [3] | Potency [5] | Potency [6] | activity change % (negative = inhibition) [9] -1.52% | activation [15] -3.58% | activation [11] 2.81% | max response [16] -0.593% | Potency [17] | max response [12] -4.36% | max response [13] -11.9% | Potency [18] | max response [14] 1.35% | outcome [19]
-2.04%: max response [7]

COc1ccccc1NC(=O)CC(C)=O
49.4%: max response [1]
inactive: Potency [2] | Potency [20] | outcome [3] | max response [8] -16% | activity change % (negative = inhibition) [9] -1.32% | activation [15] -7.86% | activation [10] -0.04% | activation [11] 6.41% | max response [16] 0.153% | Potency [17] | max response [12] 2.57% | max response [13] -19.2% | Potency [18] | max response [14] 5.67%
7.64%: max response [7]

CC1COCc2cc3c(cc21)C(C)(C)C(C)C3(C)C (stereo not drawn)
-11.9%: max response [4]
inactive: Potency [2] | outcome [3] | Potency [5] | Potency [6] | max response [8] 0.528% | activity change % (negative = inhibition) [9] 0.269% | activation [15] -1.06% | activation [10] 1.51% | activation [11] 1.13% | max response [16] 7.58% | Potency [17] | max response [12] -2.78% | max response [13] -3.83% | Potency [18] | max response [14] 3.75%
-17.6%: max response [7]
-16.1%: max response [1]

CC(C)CCCCCCc1ccc(OCCOCCO)cc1
-48.7%: max response [4]
inactive: activation [11] -9.42% | Potency [17] | max response [12] -4.66% | max response [14] -16.1%
active: Potency [5] 3.55 µM
